Test results taken from PubChem BioAssay.
Inconclusive results are not listed. Activity calls are given as the source filed them. Rule as the data show it, unless noted: active = inhibition above about 80%; inactive = the rest.

Tests used:
[1] = EMT-state selective cytotoxicity in co-culture – imaging, PC-3E GFP, TEM4-18 mCherry, primary screen (AID 1345086;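 active = compounds killing one labelled cell type while sparing the other, by normalised counts and ratio limits, not self-fluorescent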;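 as to all read-outs here: cells exposed to compound for 72 h before imaging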;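 as to red/green cell ratio (normalised): normalised mesenchymal count divided by normalised epithelial count so high means epithelial killing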); settings: PC-3E GFP / TEM4-18 mCherry co-culture, imaging cell counts, at 1 µM; for red/green cell ratio (normalised): actives lie on both sides, counts scaled to control wells, 1 = unselective
[2] = viability loss in pontine glioma line – cell-based, SU-DIPG-XVII, MIPE5.0, CellTiter-Glo, qHTS, dose response (AID 1347060; cut-off not given, nearly all actives have AC50 up to about 26 µM); settings: CellTiter-Glo ATP luminescence
[3] = JHH-DIPG-1 glioma cell viability, MIPE5.0 library, CellTiter-Glo luminescence, qHTS (AID 1347067; cut-off not given, nearly all actives have AC50 up to about 26 µM;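 also: cells exposed to compound for 48 hours before readout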); settings: JHH-DIPG-1 glioma viability, CellTiter-Glo ATP luminescence
[4] = growth inhibition of DIPG cells – cell-based, MIPE5.0 library, qHTS (AID 1347068; cut-off not given, nearly all actives have IC50 up to about 30 µM); settings: SU-DIPG-XXV viability
[5] = growth inhibition, single agent or in combination, cell-based, chromothripsis tumors, cisplatin or BGB combos (AID 1671449); settings: LFS_MB_P medulloblastoma cells;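 also: cells exposed for 96 hours; 0% = vehicle DMSO and 100% = killing by high DMSO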
[6] = growth inhibition, single agent and combos, cell-based, chromothripsis tumors, cisplatin or BGB combos (AID 1671450); settings: HDN33 neuroblastoma cells, stronger effect = higher value;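 also: cells exposed to compound for four days; 0% = vehicle DMSO and 100% = cell killing by high DMSO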
[7] = growth inhibition, single agents and combos, ICB984, cell-based, cisplatin or BGB combos, synergistic combos for chromothripsis tumors (AID 1671451; call rule not given here;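 also: cells exposed for 96 hours before readout; 0% = vehicle DMSO and 100% = killing by high DMSO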); settings: ICB984 medulloblastoma cells, drug combinations, stronger effect = higher value
[8] = growth inhibition, single agents and combos, LFS_MB_1R, cell-based, cisplatin or BGB combos, synergistic combos for chromothripsis tumors (AID 1671452); settings: LFS_MB_1R medulloblastoma cells, stronger effect = higher value;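 also: cells exposed for 96 hours before readout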
[9] = growth inhibition, single agents and combos, HTB85, cell-based, BGB or cisplatin IC20 combos, synergistic combos for chromothripsis tumors (AID 1671453); settings: HTB85 osteosarcoma cells, drug combinations, stronger effect = higher value;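 also: cells exposed for 96 hours before readout; 0% = vehicle DMSO and 100% = high DMSO killing control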
[10] = growth inhibition, single agents and combos, CRL2098, cell-based, BGB or cisplatin IC20 combos, synergistic combos for chromothripsis tumors (AID 1671454); settings: CRL2098 osteosarcoma cells, drug combinations, stronger effect = higher value;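 also: cells exposed for 96 h before readout; 0% = vehicle DMSO and 100% = killing by high DMSO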
[11] = growth inhibition, single agents and combos, HD-MB03, cell-based, BGB or cisplatin IC20 combos, synergistic combos for chromothripsis tumors (AID 1671455; in the data active = inhibition above about 83%;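 also: 0% = vehicle DMSO and 100% = high DMSO as cytotoxic control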); settings: HD-MB03 medulloblastoma cells, stronger effect = higher value
[12] = growth inhibition, single agents and combos, UWB1.289, cell-based, BGB or cisplatin combos, synergistic combos for chromothripsis tumors (AID 1671456); settings: UWB1.289 ovarian carcinoma cells, stronger effect = higher value;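 also: cells exposed to compound for four days; 0% = vehicle DMSO and 100% = killing by high DMSO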
[13] = growth inhibition, single agents and combos, LFS_MB_2R, cell-based, cisplatin combos, synergistic combos for chromothripsis tumors (AID 1671457); settings: LFS_MB_2R medulloblastoma cells, stronger effect = higher value;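 also: cells exposed to compound for four days before readout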
[14] = growth inhibition, MDA-MB-436, cell-based, BGB or cisplatin combos, synergistic combos for chromothripsis tumors (AID 1671458; call rule not given here;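 also: cells exposed for 96 hours; 0% = vehicle DMSO and 100% = killing by high DMSO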); settings: MDA-MB-436 breast carcinoma growth inhibition, drug combinations, stronger effect = higher value
[15] = UWB1.289_BRCA1 ovarian cancer growth, cell-based, BGB or cisplatin combinations (AID 1671459); settings: UWB1.289 BRCA1 ovarian carcinoma, drug combinations, stronger effect = higher value
[16] = drug combination toxicity in non-malignant astrocytes – cell-based, BGB or cisplatin IC20 combos, cytotoxicity control for chromothriptic childhood tumor combination screen (AID 1671460); settings: Human astrocytes, viability inhibition, drug combinations, at 0.5 µM, stronger effect = higher value;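 also: cells exposed to compounds for 96 hours before viability readout; 0% = vehicle and 100% = killing control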
[17] = BT084 cell growth, single and combined drugs, ICGC_MB145, cisplatin and BGB IC40 combos (AID 1671461); settings: BT084 medulloblastoma cells, drug combinations, stronger effect = higher value;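 also: cells exposed to drugs for 96 hours; 0% = vehicle DMSO and 100% = high DMSO full killing control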
[18] = RCMB18 cell growth, single agent and combined, cisplatin and BGB IC40 combos (AID 1671462); settings: RCMB18 medulloblastoma cells, stronger effect = higher value;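 also: cells exposed to compound for four days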
[19] = CRL1545 cell growth, single agent and combined, cisplatin and BGB IC20 combos (AID 1671464); settings: CRL1545 osteosarcoma cells, stronger effect = higher value;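 also: cells exposed to compound for 96 hours before readout; 0% = vehicle DMSO and 100% = high DMSO killing control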
[20] = measured here: epithelial PC-3E GFP cell survival
[21] = measured here: mesenchymal TEM4-18 mCherry cell survival
[22] = measured here: combination with BGB IC40, at 0.05 µM
[23] = measured here: with BGB IC20 combination, at 0.5 µM
[24] = measured here: with cisplatin IC20 combination, at 0.5 µM
[25] = measured here: combination with cisplatin, at 0.5 µM
[26] = measured here: combination with cisplatin, at 5 µM

For CN(C)CC/C=C1/c2ccccc2COc2ccccc21, the red/green cell ratio (normalised) [1] was 1.04 (inactive), the normalised cell number [1, 20] was 1.34 and the normalised cell number [1, 21] was 1.4.
For CCC(=O)NS(=O)(=O)c1ccc(-c2c(-c3ccccc3)noc2C)cc1, the outcome [2] was “inactive”, the outcome [3] was “inactive” and the outcome [4] was “inactive”.
For CO[C@H]1O[C@@H]2O[C@@]3(C)CC[C@H]4[C@H](C)CC[C@@H]([C@H]1C)[C@@]24OO3, the outcome [2] was “inactive”, the outcome [3] was “inactive” and the outcome [4] was “inactive”.
In the case of CC(C)N=c1cc2n(-c3ccc(Cl)cc3)c3ccccc3nc-2cc1Nc1ccc(Cl)cc1, the red/green cell ratio (normalised) [1] is reported as 0.91 (inactive), the normalised cell number [1, 20] is reported as 0.92 and the normalised cell number [1, 21] is reported as 0.84. For the same compound, the inhibition ([5]; at 0.5 µM, stronger effect = higher value) was -31% (inactive), the inhibition ([5]; measured here: combination with BGB IC20, at 0.005 µM) was 13.3% and the inhibition ([5]; measured here: combination with BGB IC40, at 0.005 µM) was -22.3%. It also gave an inhibition [5, 22] of -8.73%, an inhibition ([5]; measured here: combination with cisplatin, at 0.5 µM, stronger effect = higher value) of -48.5% and an inhibition ([5]; measured here: combination with cisplatin, at 5 µM, stronger effect = higher value) of 8.75%. For the same compound, the inhibition ([6]; BGB combo, at 5 µM) was -36.1%, the inhibition ([6]; at 0.5 µM) was -26.4% (inactive) and the inhibition ([6]; cisplatin combo, at 5 µM) was -41.4%. The inhibition [6, 23] was -15.2%, the inhibition [6, 24] was -29% and the inhibition ([6]; single agent, at 5 µM) was -25%. The inhibition ([7]; BGB IC20 combo, at 0.005 µM) was -28.4%, the inhibition ([7]; BGB IC40 combo, at 0.005 µM) was 4.64% and the inhibition ([7]; BGB IC40 combo, at 0.05 µM) was -16%. For the same compound, the inhibition ([7]; at 0.5 µM) was -34.9% (inactive), the inhibition ([7]; cisplatin combo, at 0.05 µM) was -16% and the inhibition ([7]; cisplatin combo, at 0.5 µM) was -47.3%. The inhibition ([7]; cisplatin combo, at 5 µM) was -19.4%, the inhibition ([7]; measured here: 5 uM single agent, at 5 µM) was 1.51% and the inhibition ([8]; at 0.5 µM) was -25.1% (inactive). The inhibition [8, 22] was -36.1%, the inhibition [8, 25] was -57.3% and the inhibition [8, 26] was -48.3%. The inhibition ([9]; at 0.5 µM) was -37.4% (inactive), the inhibition ([9]; measured here: with BGB IC20, at 0.5 µM) was -54.6% and the inhibition ([9]; measured here: with BGB IC20, at 5 µM) was -21.7%. The inhibition ([9]; measured here: with cisplatin IC20, at 0.5 µM) was -36%, the inhibition ([9]; measured here: with cisplatin IC20, at 5 µM) was -38.1% and the inhibition ([9]; single agent, at 5 µM) was -29.1%. The inhibition ([10]; at 0.5 µM) was -74.7% (inactive), the inhibition ([10]; measured here: combination with BGB at IC20, at 0.5 µM) was -58.6% and the inhibition ([10]; measured here: combination with cisplatin at IC20, at 0.5 µM) was -130%. The inhibition ([11]; at 0.5 µM) was -15.1% (inactive), the inhibition ([11]; measured here: combo with BGB at IC20, at 0.5 µM) was -15% and the inhibition ([11]; measured here: combo with cisplatin at IC20, at 0.5 µM) was -18.6%. For the same compound, the inhibition ([12]; at 0.5 µM) was -8.97% (inactive), the inhibition ([12]; measured here: inhibition with BGB combination, at 0.05 µM) was -17.6% and the inhibition ([12]; measured here: inhibition with cisplatin combination, at 0.05 µM) was -17.6%. For the same compound, the inhibition ([13]; at 0.5 µM) was -8.06% (inactive), the inhibition [13, 25] was 1.44% and the inhibition [13, 26] was -0.801%. For the same compound, the inhibition ([14]; at 0.5 µM) was -2.64% (inactive), the inhibition ([14]; measured here: BGB combination, at 0.5 µM) was -2.65% and the inhibition ([14]; measured here: BGB combination, at 5 µM) was -11.8%. It also gave an inhibition ([14]; measured here: cisplatin combination, at 0.5 µM) of -12.6%, an inhibition ([14]; measured here: cisplatin combination, at 5 µM) of 0.559% and an inhibition ([15]; BGB combination, concentration series, at 5 µM) of -7.22%. The inhibition ([15]; at 0.5 µM) was -11.4% (inactive), the inhibition ([15]; cisplatin combination, concentration series, at 5 µM) was 14.7% and the inhibition [16] was -9.92% (inactive). For the same compound, the inhibition ([16]; measured here: combo with BGB IC20) was 3.64%, the inhibition ([16]; measured here: combo with cisplatin IC20) was -24.8% and the inhibition ([17]; at 0.5 µM) was -8.65% (inactive). The inhibition ([17]; cisplatin combination, at 0.5 µM) was -22.2%, the inhibition ([17]; cisplatin combination, at 5 µM) was -55.6% and the inhibition ([17]; measured here: BGB IC40 combination 0.05 uM, at 0.05 µM) was 17%. The inhibition ([17]; single agent, at 5 µM) was -11.5%, the inhibition ([18]; at 0.5 µM) was -9.43% (inactive) and the inhibition ([18]; cisplatin combo, at 5 µM) was -32.6%. It also gave an inhibition ([18]; measured here: BGB IC40 combination, at 0.05 µM) of -2.04%, an inhibition [18, 25] of -6.22% and an inhibition ([18]; single agent, at 5 µM) of -9.57%. The inhibition ([19]; at 0.5 µM) was -22.8% (inactive), the inhibition [19, 23] was -40.5% and the inhibition [19, 24] was -13.9%. It also gave an inhibition ([19]; single agent, at 0.05 µM) of -3.12% and an inhibition ([19]; single agent, at 5 µM) of -18.2%.
With CCCCC[C@H](O)/C=C/[C@H]1[C@H](O)CC(=O)[C@@H]1CCCCCCC(=O)O the outcome [2] was “inactive”, the outcome [3] was “inactive” and the outcome [4] was “inactive”.
In the case of CC(=O)N1CCN(c2ccc(OC[C@H]3CO[C@](Cn4ccnc4)(c4ccc(Cl)cc4Cl)O3)cc2)CC1, the outcome [2] is reported as “inactive”.
